Compound activity from PubChem BioAssay.
An excerpt weighted towards active compounds, which were near 1.2% of everything screened.
Akt phos inh: blocks phosphorylation of Akt; Neuro2A IGF-stimulated pAkt S473 HTRF, 20 min; stronger effect = lower value; activity change, % for hits at 50 µM; 0.32% of 360,000 active; AID 651550; in the data active means activity change below about -80%; inconclusive means mostly about -51% to -80%; further: on the % scale 0 is the no-effect control and ±100 the full control effect
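Neuro2A cells in DMEM with 0.5% FBS, overnight at 37 deg C, given compound at single 50 µM final, then IGF (6 nM final) for 20 min at 37 deg C. Lysed; phospho-Akt Ser473 by HTRF after 24 h, 665/615 ratio.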
gsp agonist: agonists of gsp mutant (McCune-Albright syndrome) | AID 624287 | gsp mutant cells, cAMP HTRF, 30 min | 0.13% of 340,000 active | Potency, µM (series often up to 76.9 µM), inactives show at the highest dose activation (cAMP increase), actives largely listed as activators; active means well fitted activation curve with a large enough effect; inconclusive means small, poorly fitted or top-dose-only effect, or another doubt; inactive means no such curve, though single readings can be large or run the other way; cell line not stated here;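 further: phosphodiesterase inhibitor Ro 20-1724 added with compounds to block cAMP breakdown; potency means the concentration at half of the fitted maximal effect; nearly all actives have a fitted effect of over 60% in size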
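Cells in DMEM/10% FBS with G418 were pretreated with compounds in DMSO plus […] (300 uM stock) for 30 min at 37C. cAMP was measured by HTRF (cAMP-d2 plus anti-cAMP antibody-K) after 30 min at room temperature.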
gsp antagonist: antagonizes gsp, the McCune-Albright syndrome mutation; gsp-mutant cells, cAMP HTRF, 30 min; Potency, µM (doses to about 76.9 µM), without a hit: top-dose activity change, negative = inhibition, usual class: inhibitors; 0.4% of 340,000 active; calls by dose curve; cell line not stated here;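 further: intracellular cAMP measured with PDE inhibitor Ro 20-1724 present during compound exposure; potency means the concentration at half of the fitted maximal effect; on the % scale 0 is the no-effect control and ±100 the full control effect; nearly all actives have a fitted effect of over 65% in size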
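Measurement of cellular cAMP by homogeneous time-resolved fluorescence following a 30 min compound exposure at 37C. The PDE inhibitor […] was present throughout; the assay buffer was DPBS with 0.05% BSA and 0.005% Tween 20.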
RXFP1 antag: antagonists of human relaxin receptor RXFP1; HEK293-RXFP1, relaxin-stimulated cAMP HTRF, 30 min; stronger effect = lower value; 0.59% of 350,000 active; activity change, negative = inhibition, % at 57.5 µM;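 active means activity change of -60% or lower, but not beyond a set lower limit; inconclusive means change between -60% and -40%, or beyond the set limit; inactive means change above -40%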; further: on the % scale 0 is the no-effect control and ±100 the full control effect
Target sequence (Q9HBX9 whole entry, looked up): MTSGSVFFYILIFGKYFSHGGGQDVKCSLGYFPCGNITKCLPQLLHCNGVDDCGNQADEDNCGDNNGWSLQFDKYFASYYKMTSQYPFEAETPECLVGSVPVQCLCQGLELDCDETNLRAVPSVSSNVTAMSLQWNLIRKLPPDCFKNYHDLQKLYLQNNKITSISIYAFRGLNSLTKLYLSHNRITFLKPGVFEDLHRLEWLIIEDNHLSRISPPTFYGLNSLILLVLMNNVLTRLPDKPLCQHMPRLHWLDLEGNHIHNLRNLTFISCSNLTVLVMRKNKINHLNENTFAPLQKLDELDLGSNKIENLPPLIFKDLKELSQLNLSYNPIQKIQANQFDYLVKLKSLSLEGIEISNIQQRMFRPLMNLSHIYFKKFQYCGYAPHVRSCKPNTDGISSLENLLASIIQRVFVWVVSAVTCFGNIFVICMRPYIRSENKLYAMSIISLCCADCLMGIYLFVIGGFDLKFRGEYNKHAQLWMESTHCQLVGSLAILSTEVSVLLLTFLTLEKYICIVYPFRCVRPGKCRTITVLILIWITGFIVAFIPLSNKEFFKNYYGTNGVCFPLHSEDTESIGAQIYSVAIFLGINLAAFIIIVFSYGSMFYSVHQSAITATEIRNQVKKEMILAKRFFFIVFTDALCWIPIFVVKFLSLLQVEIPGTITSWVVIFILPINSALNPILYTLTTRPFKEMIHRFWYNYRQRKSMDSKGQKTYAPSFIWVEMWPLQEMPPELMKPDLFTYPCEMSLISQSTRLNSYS
RXFP1 ag: agonists of human relaxin receptor RXFP1 | HEK293T-RXFP1 cAMP TR-FRET, 30 min; response scale: percent of porcine relaxin response, buffer zero | Potency, µM (doses to about 57.5 µM), inactives show top-dose activation, usual class: activators | 0.3% of 370,000 active | AID 2676; active means well fitted activation curve with a large enough effect; inconclusive means small, poorly fitted or top-dose-only effect; further: potency means the concentration at half of the fitted maximal effect; on the % scale 0 is the no-effect control and ±100 the full control effect; nearly all actives have a fitted effect of over 60% in size
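Agonist response is measured as cAMP accumulation in an RXFP1-transfected HEK293T line under PDE4 inhibition. Values are scaled between buffer-only and 29 nM porcine relaxin, and EC50s come from standard Hill equation fits.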
Numbers without * were called inactive; i = inactive; ? = inconclusive; . = not tested or not shown; + = active, no number; [ ] = remark or other dose.

SMILES	Akt phos inh	gsp agonist	gsp antagonist	RXFP1 antag	RXFP1 ag
O=C(NCc1ccc(F)cc1)c1cnc(N2CCCCC2)c2ccccc12	.	.	.	-62*	7%
N#CC1=C2SCN(Cc3ccccc3)CN2C(=O)CC1c1cccs1 (configuration not stated)	i	?	6%	7	25µM*
Fc1ccccc1/C=N/n1c(C2CCCCC2)n[nH]c1=S	i	-23%	-27%	-12	0%
CN1C2CCC1CC(NC(=O)n1c(=O)[nH]c3ccccc31)C2 (configuration not stated)	.	.	.	12	.
COc1ccc(N2CCN(S(=O)(=O)c3ccc4oc(=O)c5ncn(C)c5c4c3)CC2)cc1	.	.	.	-1	4%
O=C(CCS(=O)(=O)c1ccc(Br)cc1)N1CCN(Cc2ccccc2)CC1	-109%*	-2%	-14%	-4	4%
COc1cc(/C=N/N2CCN(c3ccccc3)CC2)cc(OC)c1OC(C)=O	i	-10%	32µM*	-1	0%
COc1ccccc1NC(=O)c1cc2ccc3cccnc3c2[nH]1	.	.	.	-71*	0%
Cc1ccn2c(NCc3ccccc3)c(-c3cccs3)nc2c1	i	3%[15.4 µM]	-25%	-77*	10%
Cc1nnc(SCc2cccc3ccccc23)s1	i	-8%[15.4 µM]	-4%	9	2%
CCCCCCCNc1cccc(C)c1	i	0%[15.4 µM]	14%	0	2%
COc1ccc(-c2nc(C(=O)NCC3CCCO3)cc3c2[nH]c2ccccc23)cc1 (configuration not stated)	i	.	28µM*	.	4%
CCc1ccc(NC(=O)CSc2nc(-c3ccccc3)c(C#N)c(=O)[nH]2)cc1	.	.	.	5	25µM*
CC(C)N(Cc1ccccc1)C(=O)CN1C(=O)CSc2ccc(S(=O)(=O)N3CCCC3)cc21	.	.	.	-8	0%
CCCn1nc([N+](=O)[O-])c(C(C#N)c2nc3ccccc3s2)c(Cl)c1=O (configuration not stated)	i	17%	32µM*	-33	-3%
CS(=O)(=O)c1nc(-c2ccccc2)cc(C(F)(F)F)n1	i	0%[15.4 µM]	18%	-106*	1%
CCc1cc2cc(C(=O)Nc3ccc(F)cc3)sc2s1	i	?	31%	10	?
CCOc1ccc(CCNC(=O)CCn2cccc2)cc1OCC	i	1%	-2%	-12	0%
COc1cc(O)c(C(=O)c2ccccc2)cc1S(=O)(=O)O	.	.	.	-9	.
COc1ccc(Nc2c3c(nc4ccc(NC(=O)/C=C/c5cccc(OC)c5OC)cc24)CCCC3)cc1OC	.	.	.	-8	5%
Cc1cc(-c2ccc(C)c(S(=O)(=O)Nc3cccc(C)n3)c2)on1	.	.	.	-12	3%
Cc1ccc(-n2c(=O)c3ccc(C(=O)NCc4ccccc4Cl)cc3n(CC(=O)Nc3cccc(F)c3)c2=O)cc1	.	.	.	.	12%
CC(=O)c1c(C)[nH]c(C(=O)NC2CCCCC2)c1C	i	-10%	-5%	1	-1%
CCOc1ccccc1C1CC(=O)Nc2c1c(=O)n(C)c1ncnn21 (configuration not stated)	.	.	.	.	-1%
COC(=O)c1cc2sc(C)cc2n1Cc1nc(-c2ccc(C)cc2)oc1C	.	.	.	18	0%
SMILES	Akt phos inh	gsp agonist	gsp antagonist	RXFP1 antag	RXFP1 ag
COc1ccc(CSCC(=O)Nc2ccc(S(=O)(=O)N3CCCCCC3)cc2)cc1	i	-3%	-4%	21	1%
COc1ccc(Nc2nc(N3CCCC3)c3ccccc3n2)cc1	i	8%	-10%	.	0%
O=C1CC(N2CCN(c3nc4ccccc4s3)CC2)C(=O)N1Cc1cccs1 (configuration not stated)	-143%*	-5%	2%[15.4 µM]	-10	0%
COCCNC(=O)C1CCN(S(=O)(=O)N2CCC3(CC2)OCCO3)CC1	-82%*	0%	10%	-8	3%
COCCn1ccc2c(OCC(=O)Nc3cc(OC)ccc3OC)cccc2c1=O	i	18%	?	-5	0%
Cn1c2c(c(=O)n(C)c1=O)C(C(F)(F)F)(C(F)(F)F)N=C(CCC1CCCCC1)N2	i	11%[15.4 µM]	8%	-65*	1%
O=[N+]([O-])c1ccc(N/N=C/c2sc(N3CCOCC3)nc2-c2ccccc2)c(S(=O)(=O)Nc2ccc(Cl)cc2)c1	i	?	-25%	-6	5%
COCCNC(=O)c1ccc(-n2c(-c3ccccc3)cc3c2CCC(C)C3)cc1 (configuration not stated)	.	.	.	-71*	-2%
O=C(Nc1ccccc1C(=O)Nc1nnc(C(F)(F)F)s1)c1ccccc1Cl	i	-11%[15.4 µM]	32µM*	-27	2%
Fc1ccc(-c2csc3ncnc(N4CCN(c5ccccc5)CC4)c23)cc1	i	6%	-14%	-65*	-1%
COC(=O)c1cc(CSc2nc3ccccc3c(=O)n2C)oc1C	i	-16%	35µM*	8	6%
COC(=O)c1ccc(N2NC(=O)/C(=C/c3cc(OC)c(OC)c(OC)c3)C2=O)cc1	i	?	13µM*	-16	0%
Cn1c(=O)c([N+](=O)[O-])c(-n2ccnc2)c2ccccc21	i	-4%[15.4 µM]	?	-110*	2%
Cc1ccc(CSc2nc3c(cc2C#N)CCC3)cc1	-85%*	?	1%	-1	16%
COc1cc(C(=O)Nc2ccc(C)cn2)ccc1OCC(=O)N1CCOCC1	i	29%	-4%	1	-1%
CCCCN(C)CCNC(=O)C1CCN(c2nc3ccc(CC)cc3s2)CC1	.	.	.	-22	-2%
Cc1cc(C)cc(OCC(=O)N(Cc2ccco2)Cc2ccccc2Cl)c1	.	.	.	-36	0%
Cc1nn(-c2ccccc2)c(C)c1NC(=O)COc1ccc2ccccc2c1	.	-56%	16µM*	?	1%
Cc1ccc(Cl)cc1-n1ncc2c(NC3CCCCC3)ncnc21	.	.	.	-32	3%
CCCC(=O)Nc1ccc2c(c1)c1ccccc1n2CC	i	2%	-2%	1	1%
CC(Oc1ccccc1F)C(=O)N1CCC(c2nc3ccccc3o2)CC1 (configuration not stated)	.	.	.	-38	-4%
Cc1ccc(/C=C2\SC(=S)N(CCC(=O)NNC(=O)c3ccncc3)C2=O)cc1	i	-8%[15.4 µM]	40µM*	-5	-4%
C=CCOc1cccc(C2/C(=C(\O)c3ccc4c(c3)OCCO4)C(=O)C(=O)N2CCN2CCOCC2)c1 (configuration not stated)	i	?	17%	56	25µM*
O=c1cc(-c2ccccc2)[nH]c2nc3ccccc3n12	-107%*	?	13%	-14	0%
Cc1ccc(NC(=O)c2cc(N3C(=O)C=CC3=O)ccc2N2CCOCC2)cc1Cl	i	2%	18%	-71*	-1%
